Source: PubChem BioAssay
Rows were chosen to be rich in hits. Some 3.6% of all compounds tested hit in one or more screens of this group.
mHTT CaM bind – mutant huntingtin-calmodulin interaction inhibitors – biochemical, AlphaScreen, primary screen; P42858; AlphaScreen His-mHTT/GST-CaM binding, luminescence; inhibition, % at 15 µM; hit rate 3.6% among 190,000;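 also: 0% = both proteins with DMSO and 100% = one protein alone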
Pf apPOL block – Pf-apPOL inhibitors, biochemical, fluorescence | Recombinant Pf-apPOL, molecular beacon fluorescence, 1.5 h | inhibition, % at 10 µM | hit rate 0.25% among 210,000
The depositor's hits bear a star; i = inactive; . = not tested or not shown; + = active, no number. Rule as the data show it: active = inhibition above about 50%; inactive = the rest.

SMILES	mHTT CaM bind	Pf apPOL block
COc1ccc(NC(=O)N2CCC(c3cc(-c4cccc(C)c4)n[nH]3)CC2)c(OC)c1	38	-3
O=C(Nc1cccc(I)c1)c1cccc(NC(=O)c2ccco2)c1	-9	-1
COc1ccc(C(=O)N2CCN=C2c2ccccc2)cc1	0	-9
Cc1noc(C=Cc2cc(Cl)cc(Cl)c2)c1[N+](=O)[O-]	.	-3
Cc1cccc(CNC(=O)c2nn(C)c3c2CN(C(=O)c2cccc(F)c2)CC3)c1	71*	-6
O=C(CC(=O)Nc1ccccc1)Nc1ccccc1	-4	-2
Cc1ccnc(NC(c2ccncc2)c2ccc3cccnc3c2O)c1 (configuration not stated)	100*	5
COc1ncccc1CNC(=O)c1ccc(F)cc1	-3	-3
COc1cccc(C(=O)Oc2coc(CSc3nccc(C)n3)cc2=O)c1OC	34	-6
COc1cc([N+](=O)[O-])cc2cc(C(=O)NCC34CC5CC(CC(C5)C3)C4)c(=O)oc12	1	-6
CCc1ccc(C(=O)N2CCC(c3nc(C(=O)N4CCOCC4)c(C)o3)CC2)cc1	10	-8
CCn1c(N2CCC(C(=O)NCc3cccs3)CC2)cc(=O)n(C)c1=O	62*	-3
Cc1ccc(O)c(N=C2C(=O)Nc3ccccc32)c1	56*	1
CCCOC(=O)c1ccc(Oc2coc3cc(OCC=C(C)C)ccc3c2=O)cc1	-6	4
CC(C)NC(=O)N1CCC2(CC1)Nc1cc(F)ccc1-n1cccc12	34	2
CCCCC[C@H](C)N1C[C@@H](COCc2ccccc2)Oc2cc(N3CCC[C@H]3C(N)=O)ccc2S1(=O)=O	69*	-8
O=C(c1ccc(F)cc1)N1CCc2nc(N3CCCC3)nc(N3CCCC3)c2C1	56*	17
COc1ccc(NC(=O)C2CCN(c3cc(N4CCCC4)ncn3)CC2)cc1OC	17	-8
COc1ccccc1C(=O)Oc1cc(C)[nH]c(=O)c1[N+](=O)[O-]	8	-6
CC(=O)N1CCN(C(C(=O)N(C)Cc2ccccc2)C2CCCC2)CC1 (configuration not stated)	13	-2
COC[C@@H]1CCCN1c1ccc2c(c1)O[C@@H](COCc1ccccc1)CN([C@H](C)c1ccccc1)S2(=O)=O	1	-7
CCCCOC(=O)Oc1ccc2c(=O)c(-c3ccccc3Cl)coc2c1	1	6
Cc1ccc(C(=O)N2CCN(S(=O)(=O)c3ccccc3)C2c2ccc(N(C)C)cc2)cc1 (configuration not stated)	53*	2
COc1cccc(CNC(=O)C2CCCN(c3ccc(N4CCOCC4)nn3)C2)c1 (configuration not stated)	6	-11
CCOC1=NN(c2ccc([N+](=O)[O-])cc2)C(=O)/C1=C\c1ccccc1C(F)(F)F	62*	-3
SMILES	mHTT CaM bind	Pf apPOL block
CC(C)c1cc(C2CCCN2C(=O)c2cc(-c3cccs3)on2)on1 (configuration not stated)	-11	-4
Fc1ccc(C2CC(c3ccc(I)cc3)Nc3ncnn32)cc1 (configuration not stated)	31	-4
Cc1ccc(NCCNC(=O)c2c[nH]c3ccccc23)nn1	-11	-14
CCN(CC)c1ccc(NC2=C(n3nnc4ccccc43)C(=O)c3ccccc3C2=O)cc1	70*	-3
O=c1[nH]c2ccc(F)cc2[nH]c1=O	-3	-1
Nc1c(Cl)cc(NC(=O)c2ccccc2C(=O)O)cc1Br	25	10
Cc1ccc(S(=O)(=O)CCC(=O)O)cc1C	-9	7
CCN1C(=O)/C(=C\c2nc3ccccc3c(=O)n2-c2ccccc2[N+](=O)[O-])c2ccccc21	56*	-2
CSc1ccc(C2Nc3ccccc3NC3=C2C(=O)CC(c2cccs2)C3)cc1 (configuration not stated)	54*	-11
COc1ccc(Cc2nnc(NC(=O)Nc3cccc(C(F)(F)F)c3)o2)cc1	3	-10
CCOCC(=O)Nc1cc(F)c2nc(N3CCOCC3)ccc2c1	-3	3
Cc1ccccc1S(=O)(=O)N1CCc2c(c(COCc3ccccc3)nn2C)C1	60*	3
NC(=O)C1CC(c2ccccc2)=NO1 (configuration not stated)	8	2
Cc1ccccc1CNC(=O)C1(C)CCCN(S(=O)(=O)c2cccc3nsnc23)C1 (configuration not stated)	8	-6
CC1CC(=O)C2=C(C1)OC(N)=C(C#N)C2c1cccc(Cl)c1Cl (configuration not stated)	-1	4
COc1ccc(Cl)cc1C(=O)Nc1ccc(N2CCOCC2)c(Cl)c1	-9	-6
CCNS(=O)(=O)c1cccnc1Nc1cccc(Cl)c1	-14	-2
CCC1(CC)OC(c2c([N+](=O)[O-])cc([N+](=O)[O-])cc2[N+](=O)[O-])Nc2ccccc21 (configuration not stated)	79*	0
Cc1ccc(C(=O)N2CCCC(c3ccnc(Nc4ccc(F)cc4)n3)C2)s1 (configuration not stated)	82*	0
Cc1cccc(N2CCN(CN3C(=O)C(=O)c4cc(Br)ccc43)CC2)c1	4	-1
Cc1ccc2nc(NC(=O)C(C)(C)C)[nH]c(=O)c2c1	.	4
COc1ccccc1CCC(=O)N1CCc2nc3cc(-c4ccccc4)[nH]n3c(=O)c2C1	3	-1
OC(C#CC(O)(c1ccccc1)c1ccccc1)c1cccnc1 (configuration not stated)	-6	-15
CCOc1ccc(CN2CCc3nc(Nc4ccc5c(c4)OCCO5)ncc3C2)cc1OC	53*	3
COc1ccc(Nc2ccc(OC)cc2)cc1	90*	-6
SMILES	mHTT CaM bind	Pf apPOL block
CCOC(=O)c1nn(-c2ccc(F)cc2)c(=O)cc1OCc1cccc(C(F)(F)F)c1	-6	-4
COc1cc2c(cc1OC)C(COc1cccc(C(F)(F)F)c1)N(C(=O)c1ccco1)CC2 (configuration not stated)	100*	-4
COc1ccc(C2C=C(c3ccc(Br)s3)Nc3ncnn32)cc1OC (configuration not stated)	57*	-6
COc1cccc(C2=NC3(CCN(C)CC3)NC(c3cccc(OC)c3O)C2)c1 (configuration not stated)	25	-1
COc1cc(-c2nc3ccccn3c2N=Cc2ccc(F)cc2)ccc1O	79*	-5
COc1ccccc1-n1ccnc(NC(=O)c2ccc(F)cc2)c1=O	-4	-3
